Reference: the supplement of paper PMC11732987, “Enantioselective OTUD7B fragment discovery through chemoproteomics screening and high-throughput optimisation” (Communications Chemistry, 2025)

What was measured:
Test in all cases: log2 ratio of Biotin-Ahx-Ub-VS probe labelling (fragment/DMSO); higher = less target engagement (more negative = stronger competition), active = hit call of the paper (q ≤ 0.05, log2 ratio ≤ -1)
Conditions in all cases: compound concentration: 200 uM; treatment time: 3 h
[1] = target: T1, ALG13 (UniProt Q9NP73)
T1 sequence (whole entry): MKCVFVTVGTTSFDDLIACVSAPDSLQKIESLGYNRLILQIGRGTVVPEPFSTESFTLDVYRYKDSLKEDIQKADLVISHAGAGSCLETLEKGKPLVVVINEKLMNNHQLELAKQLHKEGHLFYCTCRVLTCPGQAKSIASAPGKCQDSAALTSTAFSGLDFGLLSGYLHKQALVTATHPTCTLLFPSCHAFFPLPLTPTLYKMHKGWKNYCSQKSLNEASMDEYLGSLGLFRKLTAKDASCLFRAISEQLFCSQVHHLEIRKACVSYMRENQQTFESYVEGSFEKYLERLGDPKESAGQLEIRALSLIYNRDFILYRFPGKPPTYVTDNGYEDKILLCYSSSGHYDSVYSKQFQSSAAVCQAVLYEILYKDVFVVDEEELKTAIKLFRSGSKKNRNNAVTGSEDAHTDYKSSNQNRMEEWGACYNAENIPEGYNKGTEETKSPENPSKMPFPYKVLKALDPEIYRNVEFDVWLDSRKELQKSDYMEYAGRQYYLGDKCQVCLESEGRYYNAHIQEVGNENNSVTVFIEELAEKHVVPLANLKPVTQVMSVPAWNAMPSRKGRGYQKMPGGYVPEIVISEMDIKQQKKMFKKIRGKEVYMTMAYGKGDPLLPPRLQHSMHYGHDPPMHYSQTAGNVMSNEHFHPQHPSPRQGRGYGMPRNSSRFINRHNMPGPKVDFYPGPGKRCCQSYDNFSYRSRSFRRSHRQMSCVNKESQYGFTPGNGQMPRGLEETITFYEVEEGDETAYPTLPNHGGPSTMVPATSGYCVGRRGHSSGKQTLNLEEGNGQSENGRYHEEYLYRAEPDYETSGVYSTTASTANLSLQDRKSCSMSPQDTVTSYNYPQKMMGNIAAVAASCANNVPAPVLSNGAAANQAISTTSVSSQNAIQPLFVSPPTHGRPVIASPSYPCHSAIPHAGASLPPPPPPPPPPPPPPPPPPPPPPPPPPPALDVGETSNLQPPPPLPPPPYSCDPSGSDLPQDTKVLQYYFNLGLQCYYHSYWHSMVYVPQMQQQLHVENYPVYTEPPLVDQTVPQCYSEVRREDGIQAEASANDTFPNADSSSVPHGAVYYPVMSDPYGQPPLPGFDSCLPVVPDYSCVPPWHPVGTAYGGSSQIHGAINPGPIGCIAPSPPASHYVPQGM
In short: (§1)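 Triplicate samples of HEK293T lysate, 495 µg each, received fragment at 200 µM or vehicle for 3 h, followed by Biotin-Ahx-Ub-VS (0.5 µM final) for 1 h. After NeutrAvidin enrichment of labelled DUBs and LysC/trypsin digestion, peptides were run by diaPASEF LC-MS/MS. The values are average log2 fragment/vehicle ratios from global-median-normalised Spectronaut label-free quantities, tested by unpaired t-test on proteins having ≥2 unique peptides.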

[2] = target: ATXN3 (UniProt P54252)
ATXN3, sequence (P54252 whole entry): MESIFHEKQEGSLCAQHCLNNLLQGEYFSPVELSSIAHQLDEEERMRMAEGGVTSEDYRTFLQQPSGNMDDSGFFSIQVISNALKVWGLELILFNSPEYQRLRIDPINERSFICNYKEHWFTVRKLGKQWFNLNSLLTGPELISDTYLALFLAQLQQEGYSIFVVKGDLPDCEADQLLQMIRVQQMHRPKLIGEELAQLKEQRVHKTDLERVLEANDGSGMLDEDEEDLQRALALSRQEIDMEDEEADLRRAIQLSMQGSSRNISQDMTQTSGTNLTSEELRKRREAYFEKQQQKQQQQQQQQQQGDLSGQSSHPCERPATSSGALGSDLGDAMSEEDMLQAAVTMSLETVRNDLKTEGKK
In short: as §1

[3] = target: T2, BAP1 (UniProt Q92560)
T2 sequence (whole entry): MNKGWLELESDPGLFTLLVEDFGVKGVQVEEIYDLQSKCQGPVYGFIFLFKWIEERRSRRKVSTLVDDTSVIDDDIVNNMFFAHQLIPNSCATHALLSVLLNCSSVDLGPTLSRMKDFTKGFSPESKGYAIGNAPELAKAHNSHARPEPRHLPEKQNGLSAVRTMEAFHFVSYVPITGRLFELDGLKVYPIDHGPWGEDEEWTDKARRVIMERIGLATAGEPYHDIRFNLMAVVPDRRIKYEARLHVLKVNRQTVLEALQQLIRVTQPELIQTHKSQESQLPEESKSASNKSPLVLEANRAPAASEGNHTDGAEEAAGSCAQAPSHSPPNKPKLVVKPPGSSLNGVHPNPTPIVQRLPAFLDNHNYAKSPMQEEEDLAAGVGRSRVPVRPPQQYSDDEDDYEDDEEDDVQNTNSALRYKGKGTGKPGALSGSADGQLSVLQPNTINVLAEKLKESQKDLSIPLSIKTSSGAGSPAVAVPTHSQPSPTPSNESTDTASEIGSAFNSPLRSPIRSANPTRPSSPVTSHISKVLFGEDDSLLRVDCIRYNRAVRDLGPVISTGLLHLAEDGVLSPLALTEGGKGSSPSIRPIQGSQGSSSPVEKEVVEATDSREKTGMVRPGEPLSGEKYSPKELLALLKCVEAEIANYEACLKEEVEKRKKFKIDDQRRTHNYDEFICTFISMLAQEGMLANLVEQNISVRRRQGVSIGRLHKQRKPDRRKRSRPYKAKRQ
In short: as §1

[4] = target: EIF3F (UniProt O00303)
EIF3F, sequence (O00303 whole entry): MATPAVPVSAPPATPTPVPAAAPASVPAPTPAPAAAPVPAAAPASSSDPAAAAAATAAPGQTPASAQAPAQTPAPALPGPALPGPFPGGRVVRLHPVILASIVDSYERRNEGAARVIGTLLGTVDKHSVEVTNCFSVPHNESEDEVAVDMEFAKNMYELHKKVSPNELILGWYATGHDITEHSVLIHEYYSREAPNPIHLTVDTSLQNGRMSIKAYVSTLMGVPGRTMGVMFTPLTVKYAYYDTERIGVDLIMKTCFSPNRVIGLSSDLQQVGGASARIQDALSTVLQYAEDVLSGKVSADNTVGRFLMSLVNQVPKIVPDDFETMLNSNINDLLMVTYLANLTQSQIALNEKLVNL
In short: as §1

[5] = target: EIF3H (UniProt O15372)
EIF3H, sequence (O15372 whole entry): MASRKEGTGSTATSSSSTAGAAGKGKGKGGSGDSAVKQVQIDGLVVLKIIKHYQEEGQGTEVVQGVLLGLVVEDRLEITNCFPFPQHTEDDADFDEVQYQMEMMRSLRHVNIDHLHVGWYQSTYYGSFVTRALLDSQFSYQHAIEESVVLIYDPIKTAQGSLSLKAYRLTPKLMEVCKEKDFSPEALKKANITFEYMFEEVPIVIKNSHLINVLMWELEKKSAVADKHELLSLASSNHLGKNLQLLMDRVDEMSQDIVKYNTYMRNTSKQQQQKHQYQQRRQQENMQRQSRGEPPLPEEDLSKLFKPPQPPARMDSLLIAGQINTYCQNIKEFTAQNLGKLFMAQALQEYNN
In short: as §1

[6] = target: T3, FAM105A (UniProt Q9NUU6)
T3 sequence (whole entry): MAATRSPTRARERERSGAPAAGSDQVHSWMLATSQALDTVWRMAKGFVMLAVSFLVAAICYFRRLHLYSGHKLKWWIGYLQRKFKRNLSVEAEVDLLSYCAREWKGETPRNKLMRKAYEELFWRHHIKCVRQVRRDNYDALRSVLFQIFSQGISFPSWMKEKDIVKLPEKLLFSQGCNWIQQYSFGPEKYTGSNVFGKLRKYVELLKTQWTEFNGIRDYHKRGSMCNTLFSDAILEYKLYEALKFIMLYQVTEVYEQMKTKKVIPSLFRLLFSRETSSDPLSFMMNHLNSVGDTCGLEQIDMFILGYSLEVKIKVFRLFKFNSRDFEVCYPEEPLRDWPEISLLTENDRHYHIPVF
In short: as §1

[7] = target: OTUB1 (UniProt Q96FW1)
OTUB1, sequence (Q96FW1 whole entry): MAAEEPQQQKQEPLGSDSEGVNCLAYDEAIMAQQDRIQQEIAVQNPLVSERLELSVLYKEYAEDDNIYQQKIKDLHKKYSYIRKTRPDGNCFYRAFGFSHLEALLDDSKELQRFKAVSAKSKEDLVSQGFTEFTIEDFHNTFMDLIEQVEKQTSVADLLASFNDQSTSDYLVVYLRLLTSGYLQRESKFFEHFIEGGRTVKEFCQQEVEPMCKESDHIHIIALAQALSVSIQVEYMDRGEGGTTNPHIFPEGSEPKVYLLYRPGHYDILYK
In short: as §1

[8] = target: T4, OTUD4 (UniProt Q01804)
T4 sequence (whole entry): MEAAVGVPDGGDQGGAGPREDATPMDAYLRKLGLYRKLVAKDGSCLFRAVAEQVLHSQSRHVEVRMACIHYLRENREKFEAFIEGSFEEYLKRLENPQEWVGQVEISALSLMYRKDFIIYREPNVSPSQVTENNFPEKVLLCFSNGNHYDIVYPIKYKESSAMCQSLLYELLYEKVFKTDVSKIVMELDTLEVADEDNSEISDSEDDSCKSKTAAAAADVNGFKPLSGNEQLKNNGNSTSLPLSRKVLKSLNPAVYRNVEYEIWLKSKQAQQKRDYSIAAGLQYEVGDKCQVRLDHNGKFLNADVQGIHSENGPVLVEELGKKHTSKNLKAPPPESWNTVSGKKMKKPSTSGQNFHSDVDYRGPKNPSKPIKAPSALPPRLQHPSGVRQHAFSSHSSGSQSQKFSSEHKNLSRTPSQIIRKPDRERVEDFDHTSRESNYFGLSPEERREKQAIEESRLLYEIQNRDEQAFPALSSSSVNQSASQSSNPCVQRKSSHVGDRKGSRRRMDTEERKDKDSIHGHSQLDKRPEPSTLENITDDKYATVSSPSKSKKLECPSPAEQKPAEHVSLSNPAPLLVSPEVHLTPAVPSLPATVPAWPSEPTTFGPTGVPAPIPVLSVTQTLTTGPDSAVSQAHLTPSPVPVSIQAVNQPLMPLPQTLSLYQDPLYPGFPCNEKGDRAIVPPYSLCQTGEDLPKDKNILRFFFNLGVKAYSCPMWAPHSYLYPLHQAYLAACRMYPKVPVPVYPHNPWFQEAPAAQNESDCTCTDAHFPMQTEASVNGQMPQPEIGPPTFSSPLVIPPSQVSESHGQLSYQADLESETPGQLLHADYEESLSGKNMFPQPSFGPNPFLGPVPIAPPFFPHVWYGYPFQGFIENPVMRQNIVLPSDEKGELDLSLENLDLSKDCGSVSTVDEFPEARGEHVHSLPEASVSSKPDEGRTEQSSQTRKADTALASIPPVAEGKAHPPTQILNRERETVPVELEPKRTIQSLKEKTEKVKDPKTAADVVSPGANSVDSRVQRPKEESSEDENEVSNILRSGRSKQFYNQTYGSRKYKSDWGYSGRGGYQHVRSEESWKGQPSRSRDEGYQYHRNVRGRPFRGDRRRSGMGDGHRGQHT
In short: as §1

[9] = target: T5, OTUD5 (UniProt Q96G74)
T5 sequence (whole entry): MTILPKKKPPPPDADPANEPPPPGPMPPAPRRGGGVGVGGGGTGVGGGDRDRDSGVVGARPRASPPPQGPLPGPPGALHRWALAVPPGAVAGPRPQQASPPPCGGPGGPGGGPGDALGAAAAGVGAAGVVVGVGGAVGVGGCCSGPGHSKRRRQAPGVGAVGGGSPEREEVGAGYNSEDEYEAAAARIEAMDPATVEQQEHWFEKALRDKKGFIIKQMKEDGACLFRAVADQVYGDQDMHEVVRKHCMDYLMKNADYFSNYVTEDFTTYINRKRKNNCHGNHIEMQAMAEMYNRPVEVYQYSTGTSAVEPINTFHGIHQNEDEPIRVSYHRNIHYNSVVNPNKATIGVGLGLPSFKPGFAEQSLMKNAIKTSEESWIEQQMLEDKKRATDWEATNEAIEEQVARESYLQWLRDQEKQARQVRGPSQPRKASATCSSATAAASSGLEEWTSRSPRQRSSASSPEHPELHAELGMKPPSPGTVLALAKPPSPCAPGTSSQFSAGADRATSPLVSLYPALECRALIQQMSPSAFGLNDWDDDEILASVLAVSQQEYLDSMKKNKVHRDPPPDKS
In short: as §1

Measured: log2 ratio of Biotin-Ahx-Ub-VS probe labelling

CCN1C(=O)C2CN(C(=O)CCl)CCN2C1=O (centres undefined)
inactive: [1] 0.104 | [2] -0.84 | [3] -0.369 | [4] -0.18 | [5] 0.0778 | [6] -0.218 | [7] -0.315 | [8] -0.523 | [9] -0.206
